Results on 95 compounds are retold here after PubChem BioAssay AID463173 (ICCB-Longwood Screening Facility, Harvard Medical School, 2010).

Hit rate of the full screen: of about 52,000 compounds, about 4,300 (8.3%) were called active. Shown is part of a subset that was picked to be rich in actives. Unmarked numbers belong to inactive results. No stated cut-off is given here; in the data, active means survival mostly below about 52% (no sharp cut-off); inactive means mostly above about 56%.

For the test, the system named is DeltatarO mutant. Nature of the test: growth inhibition of S. aureus wild type versus tarO mutant, primary screen, teichoic acid synthesis inhibitors, RN4220, OD600 (AID 463173). Particulars: OD600, 18 h, hits give low values, screened at 18.75 µg/mL (by protocol).
On to `COc1ccc2c(c1)CCc1c(C(=O)Nc3c(C)nn(Cc4ccc(Cl)cc4)c3C)noc1-2`, for which the survival is 107%.
For `COCCCn1c(-c2ccc(S(=O)(=O)N3CCOCC3)cc2)csc1=Nc1ccccc1`, the survival is 52% (active).
Consider `Cn1c(=O)[nH]c(=O)c2c1nc(N1CCOCC1)n2Cc1ccccc1`, for which the survival is 167%.
For the compound `CCCC(=O)Nc1nnc(SCc2cc(=O)c3ccc(C)cc3[nH]2)s1`, the survival was 122%.
`COc1ccc(OC)c(-c2noc(N3CCN(c4cc(C)ccc4C)CC3)n2)c1`: the survival was 87%.
With `O=S(=O)(c1ccc(F)cc1)N(Cc1nc(-c2ccc(Cl)cc2)no1)C1CCCCC1` the figure was 76%; with `COCCCNC(=O)c1ccc2c(c1)nc(C)n2-c1cccc(C)c1`, 69%.
Regarding `CC(=O)Nc1ccc(NC(=O)c2ccc3c(c2)CCN3S(=O)(=O)c2ccc(Cl)cc2)cc1`, the survival was 113%.
For the compound `O=C(Oc1ccc(Cl)cc1)c1cc(-c2ccc3c(c2)OCCO3)on1`, the survival is 116%.
Then `Cc1c(Cl)cccc1NC(=O)CCN1C(=O)c2ccccc2Sc2ncccc21`, with 78%.
Regarding `O=C(NCCCc1nc2ccccc2n1Cc1ccc(Cl)cc1Cl)c1ccco1`, the survival is 58%.
In the case of `C=C(C)c1cccc(C(C)(C)NC(=O)N2CCCC2)c1`, the survival was 111%.
Regarding `Cc1cccc(NS(=O)(=O)c2nnc(NC(=O)c3cccc(C)c3)s2)c1`, the survival was 61%.
Turning to `CCCC1(C(=O)OCC)NC(c2ccccc2F)C2C(=O)N(c3ccccc3)C(=O)C21` (stereo not given), the survival was 88%.
In the case of `Cc1ccccc1Nc1c(-c2ccncc2)nc2ccc(Cl)cn12`, the survival is 118%.
With `CCCCOC(=O)c1ccc(NC(=O)c2ccc3c(c2)CCCN3S(C)(=O)=O)cc1`, the survival was 96%.
On to `COc1ccc(-c2nc3sc(CCNC(=O)c4ccc(Br)o4)c(C)n3n2)cc1`, for which the survival is 92%.
Then `CCCN1C(=O)C(Cc2nc3ccccc3c(=O)n2CC)c2cc(Br)ccc21` (stereo not given), with 34% (active).
For `CCN(CC)S(=O)(=O)c1ccc2nc(NC(=O)c3ccccc3OC)sc2c1`, the survival is 89%.
For the compound `O=C(CSc1nc2ccccc2nc1Cc1ccccc1)Nc1ccc2c(c1)OCO2`, the survival is 75%.
With `CCc1ccc(OCC(=O)NCc2nc(-c3cccc(C)c3)no2)c(Br)c1` the figure was 94%; with `Cc1ccccc1-n1c(SCC(=O)N(C(C)C)C(C)C)nnc1-c1cccnc1`, 99%.
For the compound `O=C(NCC1CCCO1)c1cc2ccccc2oc1=O` (stereo not given), the survival was 80%.
Then `N#Cc1ccc(NC(=O)c2cc(-c3cccc(Cl)c3)on2)cc1`, with 71%.
As for `CCc1ccccc1-n1nnc(-c2nc(-c3ccccc3F)no2)c1C`, the survival is 102%.
As to `Nc1c(C(=O)Nc2ccccc2)nnn1Cc1ccc(F)cc1Cl`, the survival was 99%.
As to `CC1CC(C(F)F)n2nc(C(=O)Nc3sc4c(c3C#N)CCC(C(C)(C)C)C4)nc2N1` (stereo not given), the survival is 103%.
For `CCCSc1nc(-c2ccc(OC)cc2)cc(-c2ccccc2OC)c1C#N`, the survival was 64%.
With `COc1ccc(OC)c(NC(=O)c2cc3c(=O)n4cccc(C)c4nc3n2C)c1` the figure was 65%; with `O=C(Nc1ccc(F)cc1)c1oc2ccccc2c1NC(=O)C1CCCCC1`, 11% (active).
With `O=C(O)c1cccc(NC2SC(=O)N(c3ccccc3)C2=O)c1` (stereo not given) the figure was 107%.
Regarding `CCOc1ccc(CC(=O)Nc2cccc(-c3nc4cccnc4s3)c2C)cc1`, the survival was 90%.
For the compound `O=C(NCCCc1ccccc1)c1ccc2c(c1)sc1nc(-c3ccc(F)cc3)cn12`, the survival was 44% (active).
Take `CC(C)(C)NC(=O)CSc1nnc(-c2cccs2)o1`: the survival was 102%.
Regarding `Cc1ccc(CNC(=O)c2oc3ccc(S(=O)(=O)N4CCC(C)CC4)cc3c2C)cc1`, the survival was 57%.
On to `CCOC(=O)c1c(NC(=O)c2cc(-c3ccc(OC)c(OC)c3)on2)sc2c1CCCC2`, for which the survival was 52%.
With `CCCN1C(C(=O)c2ccccc2)=C(OC(=O)C(C)(C)C)c2ccccc2S1(=O)=O` the figure was 53%.
Consider `CCOC(=O)c1c(NC(=O)c2cc(-c3ccc(Br)cc3)on2)sc(C(C)=O)c1C`, for which the survival was 88%.
As to `O=C(O)CCc1ccc(-c2ccc(Cl)cc2)n1-c1cccc(C(F)(F)F)c1`, the survival was 23% (active).
With `CCOC(=O)c1cc2c(=O)n3ccccc3nc2n(CC2CCCO2)c1=NC(=O)c1ccc(C)cc1` (stereo not given), the survival was 101%.
Consider `CNC(=O)C1CCC(Cn2c(=O)c3sccc3n(CC(=O)NCc3ccc(F)cc3)c2=O)CC1` (stereo not given), for which the survival is 73%.
For the compound `Cc1cccc(C(=O)Nc2c3c(nn2-c2ccc(Cl)cc2)CS(=O)(=O)C3)c1`, the survival was 74%.
With `COc1ccc(OC)c(NC(=O)CSC2=Nc3ccccc3C3=NC(CC(=O)NCc4ccco4)C(=O)N23)c1` (stereo not given), the survival is 99%.
With `CC1CCCN(S(=O)(=O)c2ccc(N3CCCCS3(=O)=O)cc2)C1` (stereo not given) the figure was 74%.
Then `COc1ccc(-c2noc(-c3ccc(NCc4cccnc4)c([N+](=O)[O-])c3)n2)cc1`, with 56%; and `CCc1cccc(C)c1NC(=O)C(CC)n1ncn2c(cc3cc(C)ccc32)c1=O` (stereo not given), with 86%.
Turning to `Cc1ccccc1S(=O)(=O)Cc1ccc(C(=O)NCCc2ccccc2)o1`, the survival is 76%.
Consider `COc1ccc(C)cc1NC(=O)CSc1nc(=O)n(Cc2ccco2)c2c1CCC2`, for which the survival was 116%.
As to `CCc1cccc(NC(=O)CSc2nc3ccccc3nc2N2CCCCC2)c1`, the survival is -6% (active).
Then `CCN(CC)C(=O)c1c(NC(=O)c2cccc(C)c2)sc2c1CCC(C)C2` (stereo not given), with -1% (active).
Consider `CCc1nonc1NC(=O)c1oc2cc(C)c(C)cc2c1C`, for which the survival is 102%.
Regarding `Cc1ccc(-n2ncc(C(=O)N3CCN(c4ccccn4)CC3)c2C2CCN(C(=O)OC(C)(C)C)CC2)cc1C`, the survival is 72%.
Regarding `Cc1ccccc1Nc1c(-c2cccc(O)c2)nc2ccc(Br)cn12`, the survival is 64%.
Turning to `O=c1n(Cc2ccc(F)cc2Cl)c2ccccc2c2nc(-c3ccccc3)nn12`, the survival was 125%.
With `CCc1c(C)sc2c1CCN(C(=O)Nc1ccccc1C(=O)OC)C2c1ccc(OC)cc1` (stereo not given) the figure was 92%.
With `Cc1ccc(CNC(=O)CN2C(=O)CC(c3ccc(C)c(C)c3)=Nc3ccccc32)cc1`, the survival is 52% (active).
As for `Cc1ccc(Nc2c(-c3ccc(Cl)cc3)nc3sccn23)c(C)c1`, the survival was 47%.
For `COC(=O)c1cc(S(=O)(=O)NCC2CCN(Cc3cccc(F)c3)CC2)cn1C`, the survival is 122%.
In the case of `CCOc1ccc(-c2nnc(Nc3ccc(S(N)(=O)=O)cc3)c3ccccc23)cc1`, the survival was 56%.
Turning to `Cc1ccc(C)c(NC(=O)CN2C(=O)C3(SCC(=O)N3c3ccc(C)c(C)c3)c3ccccc32)c1` (stereo not given), the survival was 80%.
Consider `O=C(NCc1ccc2c(c1)CCN2C(=O)c1ccc(Cl)cc1)c1cccc(F)c1`, for which the survival is 61%.
With `CCN(C(=O)c1sc2cc(OC)ccc2c1Cl)c1ccccc1`, the survival is 0% (active).
Take `Cc1ccc2sc(N(CCCN(C)C)C(=O)c3ccco3)nc2c1C`: the survival was 128%.
Turning to `CC(C)(C)C1CCc2onc(C(=O)Nc3sc4c(c3C(N)=O)CCCC4)c2C1` (stereo not given), the survival was 45% (active).
Consider `Cc1ccc(S(=O)(=O)N2CCN(Cc3ccccc3Cl)CC2)cc1`, for which the survival is 13% (active).
Regarding `COc1ccc(Br)cc1C(=O)Nc1ccc(-c2nc3ncccc3o2)cc1C`, the survival was 41%.
Take `OCc1cnc(SCc2ccccc2F)n1Cc1ccc(F)cc1`: the survival was 87%.
In the case of `Cc1cccc(N(C)S(=O)(=O)c2cc3[nH]c(=O)c(=O)[nH]c3cc2C)c1`, the survival is 88%.
Turning to `CCCN(C(=O)Cn1c(=O)oc2cc(Cl)ccc21)c1ccc(C(C)C)cc1`, the survival was 15% (active).
Turning to `O=C(CS(=O)(=O)c1nc(-c2ccc(Cl)cc2)cn1-c1ccccc1)Nc1cccc(Cl)c1`, the survival was 68%.
Then `O=C(Cn1nc(-c2ccc(Cl)cc2)ccc1=O)NCc1ccccc1Cl`, with 70%; and `CN(C)c1ccc(CNC(=O)C2CCN(S(=O)(=O)c3ccc4c(ccn4C)c3)CC2)cc1`, with 95%.
With `O=C(Nc1ccc(Cl)c(C(F)(F)F)c1)C(Cc1ccccc1)NS(=O)(=O)c1ccc(Br)s1` (stereo not given), the survival was 82%.
`CCOC(=O)N1CCC(NC(=O)c2cnn(-c3ccc(F)cc3F)c2C2CCN(C(=O)OC(C)(C)C)CC2)CC1`: the survival is 71%.
With `Cc1ccc(Cn2c(=O)n(CCCCC(=O)NCCc3ccc(Cl)cc3)c(=O)c3ccccc32)cc1` the figure was 96%; with `O=C(CSc1oc(-c2ccco2)nc1S(=O)(=O)c1ccc(Cl)cc1)c1ccccc1`, 125%.
Regarding `COCCNC(=O)CSc1nc(-c2ccc(F)cc2)[nH]c1-c1ccc(Cl)cc1`, the survival is 71%.
In the case of `CCN(CCCNC(=O)c1cc2cc3cc(OC)ccc3nc2s1)c1cccc(C)c1`, the survival is 46% (active).
Turning to `COc1ccc(Cl)cc1NC(=O)CCCn1c(=O)c2cccn2c2cccnc21`, the survival was 87%.
Regarding `Cc1nn(C)c2c1c(-c1ccccc1)cc(=O)n2Cc1c(F)cccc1Cl`, the survival was -5% (active).
Regarding `O=C(O)C1C2C=CC(C2)C1C(=O)N1CCN(Cc2ccccc2)CC1` (stereo not given), the survival is 59%.
In the case of `COc1ccc(-n2nc(-c3ccc(C)cc3)c3cnc4cc(F)c(F)cc4c32)cc1`, the survival was 88%.
Regarding `Clc1ccc(CCNC(c2nnc(-c3ccccc3)o2)c2ccccc2Cl)cc1` (stereo not given), the survival was -3% (active).
Then `Cc1nnc(N2CCN(c3cccc(C(F)(F)F)c3)CC2)c2c1nnn2Cc1ccccc1`, with 80%.
As to `COc1ccc(-c2ccc(CCC(=O)O)n2-c2ccccc2C(F)(F)F)cc1`, the survival is 116%.
Consider `Cc1ccc(C(=O)CC2(O)C(=O)N(Cc3ccccc3)c3ccccc32)c(C)c1` (stereo not given), for which the survival was 41% (active).
`COc1cccc(-c2nc(CS(=O)(=O)CC(=O)NCCc3ccc(Cl)cc3)c(C)o2)c1`: the survival is 63%.
`CCOC(=O)c1cnc2ccc(Cl)cc2c1Nc1ccc(OCC)cc1`: the survival is -5% (active).
On to `CCC1Oc2ccccc2N(CC(=O)NCc2cc(OC)ccc2OC)C1=O` (stereo not given), for which the survival was 85%.
On to `O=C(OCc1cc(=O)n2nc(-c3cccs3)sc2n1)c1cccc(F)c1`, for which the survival was 77%.
With `N#C/C(=C/c1ccc(-c2ccc(S(N)(=O)=O)cc2)o1)C(=O)Nc1cc(Cl)ccc1Cl` the figure was 46%.
As for `Cc1ccccc1N1CC(c2nc3ccccc3n2Cc2ccc(Br)cc2)CC1=O` (stereo not given), the survival is 25% (active).
As for `Cc1nc(SCC(=O)OC(C)(C)C)c2c3c(sc2n1)CCCC3`, the survival is 7% (active).
On to `CCN1c2ccccc2-c2nc(SCC(=O)Nc3cc(OC)cc(OC)c3)ncc2S1(=O)=O`, for which the survival was 37% (active).
Turning to `Cc1cc(C)c(S(=O)(=O)N2CCN(Cc3ccc4c(c3)OCO4)CC2)cc1C`, the survival is 13% (active).
